The list is not random: actives were taken first. Their share in the collection is about 10%.
FLuc inh – blocks purified firefly luciferase enzyme activity; AID 1347043; purified P. pyralis luciferase, luminescence, biochemical; Potency, µM (highest dose often 115 µM), usual class: inhibitors; hit rate 2.5% among 76,000; further: nearly all actives have a fitted effect of over 65% in size
Target sequence (P08659 whole entry, looked up): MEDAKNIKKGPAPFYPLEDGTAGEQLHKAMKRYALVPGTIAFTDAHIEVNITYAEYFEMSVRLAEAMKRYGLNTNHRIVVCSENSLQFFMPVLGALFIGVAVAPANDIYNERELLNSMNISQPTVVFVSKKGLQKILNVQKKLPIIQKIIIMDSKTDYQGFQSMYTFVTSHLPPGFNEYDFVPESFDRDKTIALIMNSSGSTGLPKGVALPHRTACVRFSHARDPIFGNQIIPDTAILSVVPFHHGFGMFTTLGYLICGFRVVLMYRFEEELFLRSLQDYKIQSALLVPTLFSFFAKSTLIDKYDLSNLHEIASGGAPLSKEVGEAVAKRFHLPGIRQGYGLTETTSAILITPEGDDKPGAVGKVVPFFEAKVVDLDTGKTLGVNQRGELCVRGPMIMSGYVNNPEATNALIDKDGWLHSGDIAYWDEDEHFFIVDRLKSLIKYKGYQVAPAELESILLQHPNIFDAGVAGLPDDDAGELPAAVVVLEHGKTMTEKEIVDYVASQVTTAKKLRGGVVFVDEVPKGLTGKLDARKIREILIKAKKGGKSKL
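Cell-free enzyme assay, 10nM P. pyralis luciferase, luciferin and ATP each at 10uM. Inhibition profiled over a 6-point titration, read as luminescence.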
hNpr1 antagonist – human Npr1 receptor antagonism | P16066 | HEK293 hNpr1 GloSensor cGMP, ANP-stimulated luminescence | hit rate 1.6% among 76,000 | Potency, µM (titrated, usually from 46.3 µM), without a hit: at the highest dose activity change, negative = inhibition, hits mostly inhibitors | AID 1347048; calls by dose curve; further: nearly all actives have a fitted effect of over 60% in size
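Compound pre-incubated 30 min at room temperature on GloSensor-loaded HEK293 cells stably carrying hNpr1 and the pGS-40F cGMP biosensor. Stimulation uses hNppA at 0.1 nM final; luminescence is taken at baseline and 20 min post-agonist.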
HEK293 tox – cytotoxic compounds in HEK 293 cells; HEK 293 viability, ATP luminescence (CellTiter-Glo), 48-72 h; Potency, µM (top dose mostly 115 µM), for inactives: at the top dose activity change, negative = cytotoxicity, actives largely listed as inhibitors; hit rate 6.6% among 94,000; AID 1345083; further: nearly all actives have a fitted effect of over 60% in size
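250 HEK 293 cells/well; compound by pintool; incubated 48 or 72 hr at 37 degree Celsius; CellTiter-Glo added, 10 min RT, luminescence imaged.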
GPT2 inhibitor – GPT2 alanine aminotransferase inhibition; hit rate 0.25% among 100,000; Potency, µM (titrated, usually from 57.7 µM), for inactives: at the top dose activity change, negative = inhibition, usual class: inhibitors; Recombinant GPT2, coupled pyruvate oxidase/HRP Amplex Red fluorescence; further: nearly all actives have a fitted effect of over 60% in size
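GPT2 10ng/uL, a-KG 250uM, L-Ala 2mM, HEPES pH7.5 + 0.0001% Tween; 30 min RT. Then Amplex mix (PO/HRP/ThPP), 30 min RT dark, fluorescence. AOA 50uM used as positive control.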
NIH3T3 tox – NIH 3T3 cell cytotoxicity; NIH 3T3 viability, CellTiter-Glo ATP luminescence, 48-72 h; hit rate 4.3% among 94,000; AID 1345082; Potency, µM (doses to about 96.7 µM), for the others: top-dose activity change, negative = cytotoxicity, hits mostly inhibitors; further: nearly all actives have a fitted effect of over 55% in size
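Viability of NIH 3T3 cells after 48 or 72 hr compound treatment at 37 °C was assessed by CellTiter-Glo, with luminescence imaged following a 10 min room-temperature step.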
Active calls of the source: *; i = inactive; u = inconclusive; x = no result given; ! = not confirmed by another sample; [ ] = remark or other dose. Unless noted, the call rests on the fitted dose curve; in most records, active means well fitted curve in the direction sought with a large enough effect; inconclusive means small, poorly fitted or top-dose-only effect, or another doubt; inactive means no such curve, though single readings can be large; an effect the other way counts as inactive or inconclusive. On the % scale 0 is the no-effect control and ±100 the full control effect; potency means the concentration at half of the fitted maximal effect.

SMILES | FLuc inh | hNpr1 antagonist | HEK293 tox | GPT2 inhibitor | NIH3T3 tox
COc1ccc(C(=O)N2CC[C@@H]3COCCN(C)[C@@H]3C2)c(OC)c1 | 22µM* | -11% | u | i | 1%
COc1cccc(CCC(=O)N2CCC(Cc3nc(C4CCOCC4)no3)CC2)c1 | i | -17% | -9% | i | -9%
CN(C)c1cccc(C(=O)NC2CCN(c3cnn(C)c(=O)c3)CC2)c1 | 25µM* | 3% | i | i | -6%
Cc1cc(Cn2cc3c4c(cccc42)[C@H](CC(C)C)N[C@H](C(=O)NCc2ccco2)C3)no1 | i | -3% | 40µM* | u | 28µM*
CN(CC[C@@H]1CC[C@H](O)[C@@H](C(=O)N(C)Cc2ccccc2)O1)Cc1ccccc1 | i | -3%[70.6 µM] | u | 2%[88.5 µM] | -16%[174 µM]
Cc1ccsc1CN1CC(Oc2ccccc2C(=O)NCc2ccccc2)C1 | x | x | 40µM* | i | 40µM*
O=C1CC(c2ccccc2)N(S(=O)(=O)c2ccc3c(c2)OCCO3)CCCCCN1 (stereo not given) | i | -1% | -10% | i | 4%
COc1ccccc1-c1ccc2ncc(Nc3ccc4c(c3)OCO4)n2n1 | i | -4%[70.6 µM] | u | u | u
CCCNc1cc(N2CCC(CCC(=O)N3CCN(c4ccccc4F)CC3)CC2)ncn1 | u | 13µM* | u | i | u
Cc1nc(CC2CCN(C(=O)c3cc4c(s3)CCC(C)C4)CC2)no1 (stereo not given) | 40µM* | -2% | u | 5% | u
Cc1ccc(C2Cn3nnc(C(=O)N4CCC(C(=O)Nc5ccc(Cl)c(C)c5)CC4)c3CO2)cc1 (stereo not given) | 35µM* | -12% | 5% | -11% | -1%
Cc1ccccc1-c1cnc2[nH]cc(CC(=O)NC3CCOCC3)c2c1 | i | -17%[70.6 µM] | u | u | u
COc1ccccc1-c1nccc2c(=O)cc(C3=CCOCC3)oc12 | i | -1%[70.6 µM] | 63µM* | i | 13µM*
COc1cccc(CNC(=O)C2CCc3nnc(CN[S+](=O)([O-])c4ccccc4Cl)n32)c1 (stereo not given) | x | x | -4% | i | -29%
Fc1cccc(Nc2cnc3ccc(-c4ccccc4)nn23)c1 | u | -21%[70.6 µM] | u | u | u
COc1ccc(-c2ccnc3nc(-c4ccccc4OC)nn23)cc1OC | i | 0% | u | i | u
COCCCn1c(C)cc(C(=O)NCCc2noc(-c3ccccc3)n2)c1C | i | -3% | 40µM* | 4% | u
CNC(=O)c1cn2cc(-c3ccc(F)cc3)sc2n1 | x | x | u | -13% | u
COc1cccc(-c2ccc(C(=O)N3CCC(N[S+](=O)([O-])c4c(C)noc4C)CC3)cc2)c1 | x | x | 22µM* | -10% | u
Cc1ccc(-c2nnc3ccc(NCCc4ccccc4)nn23)nc1 | i | -7%[70.6 µM] | 56µM* | -12%[88.5 µM] | 45µM*
COCC(=O)N1CCC(Oc2nccnc2N2CCc3ccccc32)C1 (stereo not given) | 35µM* | 0% | -1% | i | i
Cc1ncc2n1C(=O)N(C1CCN(Cc3ccc(C(F)(F)F)cc3)CC1)C2 | i | u | 35µM*! | -13% | u
CC(=O)NC[C@@H]1C=C(C)[C@H](Cc2nc3ccc(C)cc3[nH]2)C[C@H]1C(C)C | i | u | u | -13%[88.5 µM] | 71µM*
O=C(NC1CCCCC1)N[C@H]1CO[C@H]2[C@@H]1OC[C@@H]2n1nnnc1-c1ccc2c(c1)OCO2 | i | 2% | -22% | i | -20%
C[S+](=O)([O-])N1CCc2nc(-c3ccccc3)nc(-c3ccc(Cl)cc3)c2C1 | i | 4% | -16% | i | -16%
SMILES | FLuc inh | hNpr1 antagonist | HEK293 tox | GPT2 inhibitor | NIH3T3 tox
COc1cc(F)ccc1-c1cc(-c2cn[nH]c2)c2cncn2c1 | i | -11%[70.6 µM] | u | -3%[88.5 µM] | 32µM*
O=[S+]1([O-])NCC2(CCN(Cc3ccc(F)cc3)CC2)Nc2ccccc21 | i | 7% | u | -9% | u
Cc1nn(-c2ccc(C(C)(C)C)cc2)c(C)c1[C@@H]1C=C[C@@H](NC(=O)c2cccs2)C1 | 20µM* | -10%[70.6 µM] | 35µM* | 1%[88.5 µM] | u
CSc1ccc(-c2noc(-c3ncn4c3COC(c3ccccc3Cl)C4)n2)cc1 (stereo not given) | i | 5% | u | i | u
c1ccc(Nc2cc3c(cn2)CN(Cc2ncc[nH]2)CCN3)cc1 | 18µM* | 2%[70.6 µM] | u | i | u
COc1cccc(CC(=O)Nc2ccc3c(c2)CN(Cc2ccccc2Cl)C(=O)C(C)O3)c1 (stereo not given) | i | -28% | u | -5% | u
O=C(Nc1ccccc1)O[C@@H]1CO[C@H]2[C@@H]1OC[C@@H]2NC(=O)C1CCC1 | i | u | u | -6%[88.5 µM] | -29%[174 µM]
CN(Cc1ccc(F)cc1)C(=O)Nc1ccccc1 | i | 0%[70.6 µM] | -25%[172 µM] | -3%[88.5 µM] | u
COC1C(=O)N(c2cccc(F)c2)C12CCN(S(=O)(=O)Cc1ccccc1F)CC2 (stereo not given) | i | -25% | 40µM* | 1% | -18%
Cc1ccc(CN2CCc3nc(C(=O)Nc4cccnc4)oc3CC2)o1 | u | -10%[70.6 µM] | u | 4%[88.5 µM] | -21%[138 µM]
CNC(=O)c1cc(C2CC2)nc2onc(C3CCN(C(=O)c4ccncc4)C3)c12 (stereo not given) | x | x | 2% | x | -13%
CC(Cc1ccncc1)Nc1nccc(-c2cnn(-c3ccccc3)c2)n1 (stereo not given) | u | -24% | 40µM* | i | u
COc1ccccc1CN1Cc2cc(NC(=O)c3ccc4c(c3)OCO4)ccc2OC(C)C1=O (stereo not given) | i | -14% | 40µM* | i | u
COCCNc1ncccc1-c1noc([C@@H]2CCCN2Cc2ccccn2)n1 | i | 3%[70.6 µM] | 22µM* | -13%[88.5 µM] | u
Clc1ccccc1Cc1nc(-c2ccc(OC3CCNC3)cc2)no1 (stereo not given) | u | 8% | 18µM* | i | 13µM*
Cc1cn2nc(C(=O)NC3CCCC3)cc2c(N2CCCC2)n1 | i | 6% | u | i | -33%
COc1ncccc1-c1cnc2[nH]cc(CC(=O)Nc3ccccc3C)c2c1 | i | -29%[70.6 µM] | u | u | u
COc1ccc(-c2cc3c(=O)n(CCNC(=O)Cc4ccc(C)cc4)ccn3n2)cc1 | u | u | u | 3% | -27%
COc1ccc(-c2cc(CC3(NCc4ccccc4)COC3)no2)cc1 | i | 5%[70.6 µM] | 100µM* | 2%[88.5 µM] | u

Assay outcomes as filed in PubChem.
